PubChem BioAssay (NCI)
Compounds without any hit were thinned out: in the full panel of roughly 79,000, 15% have a hit. Activity calls are given as the source filed them. Rule as the data show it: active = growth inhibition above about 70%; inactive = the rest.

What was measured:
[1] = NCI Yeast Anticancer Drug Screen. Data for the rad52 strain (AID 147);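 also: 0% = growth of vehicle-treated control cultures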; conditions: S. cerevisiae rad52 mutant growth inhibition, stronger effect = higher value
Outline: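 Screen used a yeast mutant impaired in DNA repair. After compound exposure, growth was measured. Values reflect inhibition compared with vehicle-treated cells.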

[2] = NCI Yeast Anticancer Drug Screen. Data for the wt1 strain (AID 149);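 also: 0% = growth of vehicle-treated wt1 cultures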; conditions: S. cerevisiae wt1 strain (SPY 50644) growth inhibition, stronger effect = higher value
Outline: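 Compounds are added to wt1 yeast cultures. Growth is then measured. Inhibition is expressed relative to vehicle-treated controls.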

[3] = NCI Yeast Anticancer Drug Screen. Data for the rad50EPP+ strain (AID 151);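 also: 0% = growth of vehicle-treated control cultures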; conditions: S. cerevisiae rad50 mutant strain, stronger effect = higher value
Outline: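 Exposing the rad50EPP+ strain to each compound, growth was compared with vehicle-only cultures to give inhibition.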

[4] = NCI Yeast Anticancer Drug Screen. Data for the mgt1 strain (AID 153); conditions: S. cerevisiae mgt1 mutant growth inhibition, stronger effect = higher value
Outline: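 Genetically defined yeast (mgt1) treated with compound; inhibition of growth expressed against vehicle-treated controls.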

[5] = NCI Yeast Anticancer Drug Screen. Data for the rad50 strain (AID 155);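 also: 0% = growth of vehicle-only cultures of the same strain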; conditions: S. cerevisiae rad50 strain growth inhibition, stronger effect = higher value
Outline: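 Inhibition values express reduced yeast growth in compound-treated cultures relative to vehicle-treated controls.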

[6] = NCI Yeast Anticancer Drug Screen. Data for the mec2-1 strain (AID 157); conditions: S. cerevisiae mec2-1 strain, stronger effect = higher value
Outline: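 Readout is yeast growth inhibition, normalised to vehicle-treated controls, in the mec2-1 strain exposed to compound.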

[7] = NCI Yeast Anticancer Drug Screen. Data for the rad14 strain (AID 159);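 also: 0% = growth of vehicle-treated control cultures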; conditions: S. cerevisiae rad14 strain growth inhibition, stronger effect = higher value
Outline: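 A mutant yeast strain defective in DNA damage repair is treated with compound; inhibition of its growth is scored against untreated, vehicle-exposed cultures.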

[8] = NCI Yeast Anticancer Drug Screen. Data for the sgs1 mgt1 strain (AID 161);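 also: 0% = growth of cultures given vehicle only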; conditions: S. cerevisiae sgs1 mgt1 strain, stronger effect = higher value
Outline: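 Percent growth inhibition was derived by comparing compound-exposed mutant yeast with vehicle-exposed cultures. The strain carries alterations in DNA damage repair.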

[9] = NCI Yeast Anticancer Drug Screen. Data for the CLN2oe strain (AID 163);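 also: 0% = growth of vehicle-only control cultures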; conditions: S. cerevisiae CLN2oe strain, stronger effect = higher value
Outline: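 Values reflect how much compound exposure reduced yeast growth, referenced to vehicle-exposed cells. Assay organism is a strain with a defined genetic change affecting cell-cycle control.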

[10] = NCI Yeast Anticancer Drug Screen. Data for the cln2 rad14 strain (AID 165);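 also: 0% = growth equal to vehicle treated cultures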; conditions: S. cerevisiae cln2 rad14 strain, stronger effect = higher value
Outline: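 Relative to vehicle controls, growth inhibition of compound-treated cln2 rad14 yeast was recorded.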

[11] = NCI Yeast Anticancer Drug Screen. Data for the bub3 strain (AID 167); conditions: S. cerevisiae bub3 mutant strain, stronger effect = higher value
Outline: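 Steps: expose the mutant yeast strain to compound; grow alongside vehicle-treated cultures; measure growth; express inhibition against the vehicle cultures.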

[12] = NCI Yeast Anticancer Drug Screen. Data for the wt2 strain (AID 169);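 also: 0% = growth of vehicle-treated yeast cultures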; conditions: S. cerevisiae wt2 strain growth inhibition, stronger effect = higher value
Outline: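 Values express reduction in yeast growth under compound treatment, referenced to vehicle-treated cells.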

[13] = NCI Yeast Anticancer Drug Screen. Data for the mlh1 strain (AID 171);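 also: 0% = growth of vehicle-treated control cultures of the same strain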; conditions: S. cerevisiae mlh1 strain growth inhibition, stronger effect = higher value
Outline: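 Steps: expose the defined-mutant yeast strain to compound; expose a parallel culture to vehicle; measure growth; express compound effect as inhibition relative to the vehicle culture.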

[14] = NCI Yeast Anticancer Drug Screen. Data for the sgs1 strain (AID 173);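 also: 0% = growth of vehicle-only control cultures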; conditions: S. cerevisiae sgs1 mutant, stronger effect = higher value
Outline: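 Treat defined-mutant yeast with compound; measure growth; calculate inhibition relative to vehicle-treated cells.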

[15] = NCI Yeast Anticancer Drug Screen. Data for the mlh1 rad18 strain (AID 175); conditions: S. cerevisiae mlh1 rad18 strain growth inhibition, stronger effect = higher value
Outline: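 Test agents were incubated with a yeast strain of defined genotype (DNA damage repair defect). Inhibition of growth was derived by comparison with vehicle-exposed cultures.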

[16] = NCI Yeast Anticancer Drug Screen. Data for the rad18 strain (AID 177); conditions: S. cerevisiae rad18 mutant growth inhibition, stronger effect = higher value
Outline: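 A genetically defined yeast mutant impaired in DNA damage repair was treated with test compounds, then its growth was measured against cultures receiving vehicle alone.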

[17] = at 5.0 µM (retest, dose inferred, filed as 0.5)
[18] = at 50.0 µM (retest, dose inferred, filed as 5.0)

Measured: growth inhibition

O=C(O)CCCc1cc(I)c(N(CCCl)CCCl)c(I)c1
active: [1]; at 33.0 µM 75% | [1]; at 100.0 µM 96% | [2]; at 100.0 µM 98% | [4]; at 33.0 µM 80% | [4]; at 100.0 µM 97% | [5]; [18] 98% | [5]; at 100.0 µM 94% | [6]; [18] 99% | [6]; at 100.0 µM 95% | [7]; at 100.0 µM 95% | [8]; [18] 99% | [9]; at 33.0 µM 87% | [9]; at 100.0 µM 97% | [10]; [18] 98% | [11]; at 33.0 µM 73% | [11]; [18] 97% | [11]; at 100.0 µM 94% | [12]; at 33.0 µM 91% | [12]; at 100.0 µM 97% | [13]; at 33.0 µM 85% | [13]; at 100.0 µM 95% | [14]; at 33.0 µM 88% | [14]; at 100.0 µM 96% | [15]; [18] 98% | [16]; at 33.0 µM 76% | [16]; at 100.0 µM 93%
inactive: [1]; at 1.2 µM -18% | [1]; at 3.7 µM -35% | [1]; at 11.0 µM -14% | [2]; at 1.2 µM -59% | [2]; at 3.7 µM -53% | [2]; at 11.0 µM -59% | [2]; at 33.0 µM 68% | [3]; at 1.2 µM -25% | [3]; at 3.7 µM -15% | [3]; at 11.0 µM -27% | [3]; at 33.0 µM -23% | [3]; at 100.0 µM -33% | [4]; at 1.2 µM -20% | [4]; at 3.7 µM -42% | [4]; at 11.0 µM -42% | [5]; at 1.2 µM -60% | [5]; at 3.7 µM -55% | [5]; [17] 41% | [5]; at 11.0 µM -35% | [5]; at 33.0 µM 45% | [5]; at 50.0 µM 37.9% | [6]; at 1.2 µM -77% | [6]; at 3.7 µM -73% | [6]; [17] 11% | [6]; at 11.0 µM -36% | [6]; at 33.0 µM 60% | [6]; at 50.0 µM 69.1% | [7]; at 1.2 µM -59% | [7]; at 3.7 µM -59% | [7]; at 11.0 µM -26% | [7]; at 33.0 µM 37% | [8]; [17] 50% | [8]; at 50.0 µM 46.2% | [9]; at 1.2 µM -13% | [9]; at 3.7 µM -23% | [9]; at 11.0 µM -13% | [10]; [17] 45% | [10]; at 50.0 µM 53.5% | [11]; at 1.2 µM -58% | [11]; at 3.7 µM -37% | [11]; [17] 51% | [11]; at 11.0 µM -60% | [11]; at 50.0 µM 48% | [12]; at 1.2 µM -13% | [12]; at 3.7 µM -14% | [12]; at 11.0 µM -19% | [13]; at 1.2 µM -50% | [13]; at 3.7 µM -29% | [13]; at 11.0 µM -38% | [14]; at 1.2 µM -40% | [14]; at 3.7 µM -46% | [14]; at 11.0 µM -24% | [15]; [17] 25% | [15]; at 50.0 µM 69.3% | [16]; at 1.2 µM -63% | [16]; at 3.7 µM -50% | [16]; at 11.0 µM -13%
